Laboratory results reported in PubChem BioAssay AID1508600 (Functional Genomics Laboratory (NCATS/FGL), 2020).
The whole screen tested about 53,000 sequences, of which about 3,700 (7%) were called active.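 How the source made its calls: active means gene knockdowns whose robust z-score for IL-1 alpha signal is at least 2 or at most -2, so actives lie on both sides; inactive means the rest.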 Many of the other results were omitted from the sample, so actives are more common in it than they were.

Assay: Components of the Cytosolic LPS Sensing Pathway: Gene Identification via Genome-wide siRNA Screen;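 further: robust z of the log signal after scaling to non-targeting control siRNA wells of the plate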
Details: RAW264.7 macrophages, IL-1a HTRF, actives lie on both sides, screened at 100 nM (by protocol), cells primed 5 h with Pam3CSK4 first
Summary of the method: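 Knockdown: 100 nM siRNA, 48h, RAW264.7. Stimulation: Pam3CSK4 5 h, then LipidA via TransIT-TKO 24 h. Output: supernatant IL-1a HTRF, negative-control-normalized, log robust z-score; viability by CellTiter-Glo.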

Row | Sequence | z-score
1 | GCUAAUAACUGUUCACAUATT against Magi1 | 1.97 (inactive)
2 | GGAGCUUUCUCAGAGGUGUTT against Camk1g | -1.47 (inactive)
3 | GCGCGUCAUCUUCUGACUUTT against Mmgt2 | 1.45 (inactive)
4 | GCAUCAACACCUGUUCUAUTT against Olfr376 | 1.02 (inactive)
5 | GGGACUAUUCCUCCAGAGUTT against Cast | -0.439 (inactive)
6 | GGAACCUAAACGAACAAGGTT against Col6a2 | 2.18 (active)
7 | GGGAAAGUCGUUGAAAUUUTT against Stx18 | 0.941 (inactive)
8 | GGCCAGAGACAGUUAUCUUTT against Sptssb | 2.43 (active)
9 | GGCAUUGGAUCUUCAUUUUTT against Slc18a1 | 2.35 (active)
10 | CCACGAGGAGCUCAUUUUCTT against Dhfr | 0.385 (inactive)
11 | UGGCAAAAAGGUGAUAACUTT against Hbb-b2 | 0.86 (inactive)
12 | GCAAGUAGAAACCCUUAAUTT against Scara5 | -0.0354 (inactive)
13 | GGUUUGAAUGAAUUCAAGGTT against 6030452D12Rik | 0.785 (inactive)
14 | GGAGAAGACACAGAGAACCTT against Pkd2l1 | 0.645 (inactive)
15 | CCUGGUGCUAUGGACUAAATT against Tectb | -1.15 (inactive)
16 | GCCGCAUCCACACAUCUCUTT against Daam2 | 0.465 (inactive)
17 | GGCUUUCAGUUAUUUGACATT against Zfp709 | -0.636 (inactive)
18 | GGGAAGGCUGAAUGACUGCTT against Vamp5 | 0.257 (inactive)
19 | GGGCAAAGCCUUCAACCCUTT against Insl6 | -0.038 (inactive)
20 | CGGCAUUUGCUAAUGGUCGTT against Actl6a | -2.79 (active)
21 | GCAUGGAGAGAACCUGAAATT against Trim69 | -0.801 (inactive)
22 | GGACCAAAAUCUAGAAUACTT against Zfp629 | -0.898 (inactive)
23 | GGUGGUGAAUAUGAUGAUATT against Tsr1 | -0.712 (inactive)
24 | GGUCUACCAUGACACACGUTT against Prrg2 | 0.519 (inactive)
25 | GCCCGUAUAGGUAUUGGUCTT against Mpg | 2.06 (active)
26 | CGCGAGGAAGUCGAGGUAUTT against Pax2 | 1.17 (inactive)
27 | GGGAAGCAAAUCUAUACCCTT against Tnfrsf11a | -0.243 (inactive)
28 | GGACUAUCCUCACUCCCUUTT against Pigo | -0.0578 (inactive)
29 | CGAUUCAUUCAGUUUGUAATT against Terb1 | -0.631 (inactive)
30 | GGUGAUCUUAGAUUUGAUUTT against Qsox2 | -0.401 (inactive)
